According to PubChem BioAssay (EPA / NIEHS):
Several values for one entry are separate records, joined by “and”; a condition that tells them apart may be missing. Equal entries are not always repeated. A structure can be active in one record and inactive in another. Activity calls are given as the source filed them. How the source made its calls: active means hit-call score of the fitted dose curve at least 0.9, where 1 is the maximum; inactive means score below 0.9.

Read-out: Insulin-like growth factor-binding protein 1 (IGFBP1), IGFBP1 (gene 3484)
Assay: LTEA_HepaRG_IGFBP1: Life Technologies and Expression Analysis (LTEA) Assay for Insulin-like growth factor-binding protein 1 (IGFBP1) using HepaRG (AID 2283508)
Conditions: mRNA level, 48 h; actives raise or lower the signal
Method in brief: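 Thawed HepaRG cells are plated for 48 h, switched to serum-free induction medium, then dosed in duplicate for another 48 h (100 uM top, half-log steps). Lysates in RLT go to qRT-PCR, and gain or loss of signal is fitted relative to vehicle.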

| SMILES | outcome | AC50 |
| --- | --- | --- |
| CCOC(=O)C(Cl)Cc1cc(-n2nc(C)n(C(F)F)c2=O)c(F)cc1Cl (configuration not stated) | inactive | – |
| CCc1nn(C)c(C(=O)NCc2ccc(C(C)(C)C)cc2)c1Cl | – | 2.34 µM (active) |
| COC(=O)N(OC)c1ccccc1COc1ccn(-c2ccc(Cl)cc2)n1 | – | 64.3 µM (active) |
| N#CC(CCc1ccc(Cl)cc1)(Cn1cncn1)c1ccccc1 (configuration not stated) | – | 74.4 µM (active) |
| CNC(=O)ON=CC(C)(C)SC | inactive | – |
| CCNc1nc(Cl)nc(NC(C)C)n1 | inactive | – |
| CCON=C(CC)C1=C(O)CC(c2c(C)cc(C)cc2C)CC1=O (configuration not stated) | inactive | – |
| CCCC1COC(Cn2cncn2)(c2ccc(Cl)cc2Cl)O1 (configuration not stated) | – | 34.4 µM (active) |
| CCCCOC(=O)c1ccccc1C(=O)OCCCC | inactive | – |
| COC(=O)c1ccccc1C(=O)OC | inactive | – |
| C=CCC1=C(C)C(OC(=O)C2C(C=C(C)C)C2(C)C)CC1=O (configuration not stated) | inactive | – |
| COP(N)(=O)SC (configuration not stated) | inactive | – |
| O=C(O)COc1nc(Cl)c(Cl)cc1Cl | inactive | – |
| COc1ccc(C(c2ccc(OC)cc2)C(Cl)(Cl)Cl)cc1 | – | 72.3 µM (active) |
| COC(=O)C=C(C)OP(=O)(OC)OC | inactive | – |
| CCOc1cc(Oc2ccc(C(F)(F)F)cc2Cl)ccc1[N+](=O)[O-] | – | 68.8 µM (active) |
| CCOC(=O)CC(SP(=S)(OC)OC)C(=O)OCC (configuration not stated) | inactive | – |
| CNC(=S)S | inactive | – |
| CCCN(CCC)c1c([N+](=O)[O-])cc(S(N)(=O)=O)cc1[N+](=O)[O-] | – | 92.9 µM (active) and 36.6 µM (active) and 78.9 µM (active) |
| CC(C)C1(C)N=C(c2nc3ccccc3cc2C(=O)O)NC1=O (configuration not stated) | inactive | – |
| CC(Oc1ccc(Cl)cc1Cl)C(=O)O (configuration not stated) | inactive | – |
| O=C(Nc1ccccc1)Nc1ccnc(Cl)c1 | – | 63.4 µM (active) |
| Cc1ccc(-c2c(Cl)nc(C#N)n2S(=O)(=O)N(C)C)cc1 | – | 13.6 µM (active) |
| C#CCOS(=O)OC1CCCCC1Oc1ccc(C(C)(C)C)cc1 (configuration not stated) | – | 14.6 µM (active) |
| CCCCC(CC)COC(=O)c1ccccc1C(=O)OCC(CC)CCCC (configuration not stated) | inactive | – |

Read-out: Interleukin 6 (IL6), IL6 (gene 3569)
Assay: LTEA_HepaRG_IL6: Life Technologies and Expression Analysis (LTEA) Assay for Interleukin 6 (IL6) using HepaRG (AID 2283509)
Conditions: mRNA level, 48 h; actives raise or lower the signal
Method in brief: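 HepaRG cells exposed in duplicate for 48 h to eight half-log concentrations, top 100 uM, in 0.5% DMSO serum-free induction medium. mRNA measured by qRT-PCR, normalized to ACTB, GAPDH and POLR2A. Bidirectional fit versus DMSO.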

| SMILES | outcome | AC50 |
| --- | --- | --- |
| CCOC(=O)C(Cl)Cc1cc(-n2nc(C)n(C(F)F)c2=O)c(F)cc1Cl (configuration not stated) | inactive | – |
| CCc1nn(C)c(C(=O)NCc2ccc(C(C)(C)C)cc2)c1Cl | – | 1.37 µM (active) |
| COC(=O)N(OC)c1ccccc1COc1ccn(-c2ccc(Cl)cc2)n1 | – | 83.9 µM (active) |
| N#CC(CCc1ccc(Cl)cc1)(Cn1cncn1)c1ccccc1 (configuration not stated) | – | 80.2 µM (active) |
| CNC(=O)ON=CC(C)(C)SC | inactive | – |
| CCNc1nc(Cl)nc(NC(C)C)n1 | inactive | – |
| CCON=C(CC)C1=C(O)CC(c2c(C)cc(C)cc2C)CC1=O (configuration not stated) | inactive | – |
| CCCC1COC(Cn2cncn2)(c2ccc(Cl)cc2Cl)O1 (configuration not stated) | – | 83.2 µM (active) |
| CCCCOC(=O)c1ccccc1C(=O)OCCCC | inactive | – |
| COC(=O)c1ccccc1C(=O)OC | inactive | – |
| C=CCC1=C(C)C(OC(=O)C2C(C=C(C)C)C2(C)C)CC1=O (configuration not stated) | inactive | 50 µM (active) and 74.3 µM (active) |
| COP(N)(=O)SC (configuration not stated) | inactive | – |
| O=C(O)COc1nc(Cl)c(Cl)cc1Cl | inactive | – |
| COc1ccc(C(c2ccc(OC)cc2)C(Cl)(Cl)Cl)cc1 | inactive | – |
| COC(=O)C=C(C)OP(=O)(OC)OC | inactive | – |
| CCOc1cc(Oc2ccc(C(F)(F)F)cc2Cl)ccc1[N+](=O)[O-] | inactive | – |
| CCOC(=O)CC(SP(=S)(OC)OC)C(=O)OCC (configuration not stated) | inactive | – |
| CNC(=S)S | inactive | – |
| CCCN(CCC)c1c([N+](=O)[O-])cc(S(N)(=O)=O)cc1[N+](=O)[O-] | – | 93.1 µM (active) and 85.4 µM (active) and 91 µM (active) |
| CC(C)C1(C)N=C(c2nc3ccccc3cc2C(=O)O)NC1=O (configuration not stated) | inactive | – |
| CC(Oc1ccc(Cl)cc1Cl)C(=O)O (configuration not stated) | inactive | – |
| O=C(Nc1ccccc1)Nc1ccnc(Cl)c1 | – | 93.9 µM (active) |
| Cc1ccc(-c2c(Cl)nc(C#N)n2S(=O)(=O)N(C)C)cc1 | – | 13.2 µM (active) |
| C#CCOS(=O)OC1CCCCC1Oc1ccc(C(C)(C)C)cc1 (configuration not stated) | – | 23.1 µM (active) |
| CCCCC(CC)COC(=O)c1ccccc1C(=O)OCC(CC)CCCC (configuration not stated) | inactive | – |

Read-out: Interleukin 6 Receptor (IL6R), IL6R (gene 3570)
Assay: LTEA_HepaRG_IL6R: Life Technologies and Expression Analysis (LTEA) Assay for Interleukin 6 Receptor (IL6R) using HepaRG (AID 2283510);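 on AC50: differentiated human HepaRG liver cells in serum-free induction medium; TaqMan qRT-PCR signal normalized to ACTB GAPDH and POLR2A housekeeping genes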
Conditions: mRNA level, 48 h; actives raise or lower the signal
Method in brief: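 Readout is IL6R transcript level by TaqMan qRT-PCR, normalized to three housekeeping genes and fitted bidirectionally against 0.5% DMSO controls. Human HepaRG cells received chemicals for 48 h in serum-free induction medium, highest concentration 100 uM.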

| SMILES | outcome | AC50 |
| --- | --- | --- |
| CCOC(=O)C(Cl)Cc1cc(-n2nc(C)n(C(F)F)c2=O)c(F)cc1Cl (configuration not stated) | inactive | – |
| CCc1nn(C)c(C(=O)NCc2ccc(C(C)(C)C)cc2)c1Cl | inactive | – |
| COC(=O)N(OC)c1ccccc1COc1ccn(-c2ccc(Cl)cc2)n1 | inactive | – |
| N#CC(CCc1ccc(Cl)cc1)(Cn1cncn1)c1ccccc1 (configuration not stated) | inactive | – |
| CNC(=O)ON=CC(C)(C)SC | inactive | – |
| CCNc1nc(Cl)nc(NC(C)C)n1 | inactive | – |
| CCON=C(CC)C1=C(O)CC(c2c(C)cc(C)cc2C)CC1=O (configuration not stated) | inactive | – |
| CCCC1COC(Cn2cncn2)(c2ccc(Cl)cc2Cl)O1 (configuration not stated) | inactive | – |
| CCCCOC(=O)c1ccccc1C(=O)OCCCC | inactive | – |
| COC(=O)c1ccccc1C(=O)OC | inactive | – |
| C=CCC1=C(C)C(OC(=O)C2C(C=C(C)C)C2(C)C)CC1=O (configuration not stated) | inactive | – |
| COP(N)(=O)SC (configuration not stated) | inactive | – |
| O=C(O)COc1nc(Cl)c(Cl)cc1Cl | inactive | – |
| COc1ccc(C(c2ccc(OC)cc2)C(Cl)(Cl)Cl)cc1 | inactive | – |
| COC(=O)C=C(C)OP(=O)(OC)OC | inactive | – |
| CCOc1cc(Oc2ccc(C(F)(F)F)cc2Cl)ccc1[N+](=O)[O-] | inactive | – |
| CCOC(=O)CC(SP(=S)(OC)OC)C(=O)OCC (configuration not stated) | inactive | – |
| CNC(=S)S | inactive | – |
| CCCN(CCC)c1c([N+](=O)[O-])cc(S(N)(=O)=O)cc1[N+](=O)[O-] | inactive | 68.4 µM (active) and 70 µM (active) |
| CC(C)C1(C)N=C(c2nc3ccccc3cc2C(=O)O)NC1=O (configuration not stated) | inactive | – |
| CC(Oc1ccc(Cl)cc1Cl)C(=O)O (configuration not stated) | inactive | – |
| O=C(Nc1ccccc1)Nc1ccnc(Cl)c1 | – | 76.2 µM (active) |
| Cc1ccc(-c2c(Cl)nc(C#N)n2S(=O)(=O)N(C)C)cc1 | inactive | – |
| C#CCOS(=O)OC1CCCCC1Oc1ccc(C(C)(C)C)cc1 (configuration not stated) | – | 14.5 µM (active) |
| CCCCC(CC)COC(=O)c1ccccc1C(=O)OCC(CC)CCCC (configuration not stated) | inactive | – |
